The campaign covered roughly 5,500 compounds. About 2,000 (36%) were called active. Another 18% or so got no clear call; they are omitted. No stated cut-off is given here; in the data, active means normalized growth mostly below about 0.91 (no sharp cut-off); inconclusive means no clear call, values can overlap the other calls; inactive means mostly above about 0.92. Some of the results follow.
Experiment: chemical genetic growth profiling, strain panel (AID 1159580);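 further: tested at 20 µM; growth read once vehicle control cultures reached saturation at 30 °C; 1 = growth at the plate median or of vehicle wells; lower values mean less growth of the strain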
Settings: S. cerevisiae deletion strains, growth OD

Measured: normalized growth

C#CCN(C)CCCOc1ccc(Cl)cc1Cl
inactive: locus YAL040C, strain CLN3, active compounds read low 1.01 | locus YCL061C, strain MRC1 (second series), active compounds read low 0.989 | locus YDR150W, strain NUM1, active compounds read low 0.974 | locus YDR363W, strain ESC2, active compounds read low 0.991 | locus YER002W, strain NOP16, active compounds read low 0.993 | locus YMR263W, strain SAP30, active compounds read low 1 | locus YMR307W, strain GAS1, active compounds read low 0.989 | locus YNL175C, strain NOP13, active compounds read low 1 | locus YNL197C, strain WHI3, active compounds read low 1 | locus YNL224C, strain SQS1, active compounds read low 1.01 | locus YNL322C, strain KRE1, active compounds read low 0.993 | locus YOR083W, strain WHI5 (second series), active compounds read low 0.896 | locus YPL055C, strain LGE1, active compounds read low 0.961

From PubChem BioAssay AID1159580 (chemical genetic matrix, 2015)
